Bioassay records (PubChem BioAssay)
Only a selection was taken, and hits are over-represented in it overall.
Tg IFNy HTS: inhibitors of Toxoplasma gondii growth with IFN-gamma; Toxoplasma gondii growth in IFN-gamma-treated host cells; hits give low values; activity change, negative = inhibition, % (no concentration beside the values); hit rate 3.8% among 69,000; AID 1259416; in the data active = activity change below about -70%, passing the limit was not always enough;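 note: host cells are HeLa cells infected with Toxoplasma gondii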
Active calls of the source: *.

For COc1ccc(-n2c(SCC#N)nnc2-c2cccnc2)cc1 the results were Tg IFNy HTS -46.
Cc1ccc(NC(=O)Cn2ncc3c(N4CCN(c5ccccn5)CC4)ncnc32)cc1C was read as Tg IFNy HTS -55.
Screening O=C(Cn1c(=O)cc(C(=O)N2CCCCC2)c2ccccc21)Nc1cccc(Br)c1 returned Tg IFNy HTS -23.
`CCOC(=O)c1cc(C2CC2)nc2c1c(=O)n(Cc1nc(-c3ccccc3C)oc1C)c(=O)n2C` gave Tg IFNy HTS 8.
Screening CC(=O)[C@]1(O)Cc2c(O)c3c(c(O)c2[C@@H](O[C@H]2C[C@H](N)[C@H](O)[C@H](C)O2)C1)C(=O)c1ccccc1C3=O returned Tg IFNy HTS -67.
Cc1ccc(Nc2nc(C(=O)Nc3ccc(Cl)cc3)nc3ccccc23)cc1 was read as Tg IFNy HTS 44.
`CCN1c2cc(C)ccc2-n2cccc2C12CCN(S(=O)(=O)c1ccc(Cl)s1)CC2` gave Tg IFNy HTS -61.
Cc1cc(CSc2nc3ccccc3o2)c(C)cc1CSc1nc2ccccc2o1 was read as Tg IFNy HTS -3.
`Cc1ccc(NC(=O)CCNS(=O)(=O)c2ccccc2)c(C(=O)c2ccccc2)c1` gave Tg IFNy HTS -1.
Screening Nc1cc(S(=O)(=O)C(F)(F)F)cc(S(=O)(=O)C(F)(F)F)c1 returned Tg IFNy HTS -31.
CC(=O)Nc1ccc(NC(=O)CSc2ncc(-c3ccccc3)nn2)cc1 was read as Tg IFNy HTS 51.
For O=S(=O)(NCCc1cc(N2CCOCC2)nc(N2CCCC2)n1)N1CCCC1 the results were Tg IFNy HTS -9.
CC(C)c1cc(C(=O)NCc2nc(Cc3cccs3)no2)n(C)n1 was read as Tg IFNy HTS -83*.
Screening O=C(Cn1c(=O)cc(C(=O)N2CCc3ccccc3C2)c2ccccc21)Nc1ccccc1 returned Tg IFNy HTS -3.
Cc1nnsc1C(=O)Nc1cccc(N)c1 was read as Tg IFNy HTS 2.
`CCOc1ccccc1NC(=O)CSc1ccc(Cl)cc1` gave Tg IFNy HTS 11.
For C[C@H]1[C@@H](O)O[C@@H]2O[C@@]3(C)CC[C@H]4[C@H](C)CC[C@@H]1[C@@]24OO3 the results were Tg IFNy HTS -94*.
For CC(C)c1nccc(CN2CCCCC2CCc2ccc(O)cc2)n1 (configuration not stated) the results were Tg IFNy HTS 16.
Screening C#C[C@]1(O)CC[C@@H]2C3[C@H](C)CC4=C(CCC(=O)C4)[C@H]3CC[C@@]21C (some centres not stated) returned Tg IFNy HTS 3.
`O=C(O)[C@@H]1CCCN1C(=O)CC12CC3CC(CC(C3)C1)C2` gave Tg IFNy HTS 2.
`CCOc1ccc(NC(=O)N2CCC(c3nc(C(=O)N(C)C)c(C)o3)CC2)cc1` gave Tg IFNy HTS 67.
For COc1ccc(-c2ccc3c(c2)[C@@H]2[C@@H](CCN2C(=O)Nc2ccccc2OC)[C@@H](CO)N3C)cc1 the results were Tg IFNy HTS -72*.
For COc1ccc(-c2nc3c(s2)CN(S(=O)(=O)c2ccc(C(C)C)cc2)CC3)cc1 the results were Tg IFNy HTS -16.
Screening CC(C)OC(=O)CSc1nnc(-c2ccc(O)cc2)n1C returned Tg IFNy HTS 6.
`CC(Cn1cccn1)C(=O)N1CCOc2c(O)cc(-c3cccnc3)cc2C1` (configuration not stated) gave Tg IFNy HTS -2.
Cc1csc(CN2C[C@H]3CCCO[C@H]3[C@H](N3CCCC3)C2)n1 was read as Tg IFNy HTS -1.
Screening CCCNC(=O)c1cc2c(c(-c3cccc(-c4cc5ccccc5o4)c3)n1)[C@H](CCO)N(C(=O)NC(C)C)C2 returned Tg IFNy HTS -71*.
Screening CN(C)c1ncccc1CN1CCCC(Cc2nc3ccc(F)cc3[nH]2)C1 (configuration not stated) returned Tg IFNy HTS -5.
For COCCN(Cc1cccs1)C(=O)c1ccc(C)cc1OC the results were Tg IFNy HTS 7.
Screening COc1cc2c(cc1C1CC(=O)Nc3[nH]ncc31)CCC2 (configuration not stated) returned Tg IFNy HTS 4.
Screening CCOc1ccc(NC(=O)c2nc(Nc3ccccc3)c3ccccc3n2)cc1 returned Tg IFNy HTS -38.
`c1cnc2c(-c3nccn3CCn3cccn3)cccc2c1` gave Tg IFNy HTS 15.
For COc1ccc(-c2cccc3c(C(N)=O)cccc23)cn1 the results were Tg IFNy HTS 14.
Screening Cc1c(C(=O)N2CC(C)CC(C)C2)oc2ccc3c(c12)C(=O)CC1(CCCCCC1)O3 (configuration not stated) returned Tg IFNy HTS -99*.
CCOC(=O)c1nc(Nc2ccc(OC)c(OC)c2)c2ccccc2n1 was read as Tg IFNy HTS 18.
For CCS(=O)(=O)N1C[C@H]2C[C@@H](Cc3nc(C)no3)O[C@H]2C1 the results were Tg IFNy HTS 2.
For CN1CCN(Cc2ccccc2Oc2ncc(C(F)(F)F)cc2Cl)CC1 the results were Tg IFNy HTS 4.
`O=C(NC(=O)c1csc(-c2ccc(C(F)(F)F)cc2Cl)n1)Nc1ccc(F)cc1` gave Tg IFNy HTS -98*.
Screening COc1ccc(CC(=O)Nc2ccc(-c3nc(Cn4nc(C)cc4C)c(C)o3)cc2)cc1 returned Tg IFNy HTS -33.
COCCNC(=O)c1ccc2ccc(N(C)Cc3ccccc3)n2c1 was read as Tg IFNy HTS -2.
`O=S(=O)(c1cc(-c2nnc(C3CC3)o2)co1)N1CCC(N2CCCCC2)CC1` gave Tg IFNy HTS 9.
For Cc1cccc(CN2C(=O)CO[C@H]3CN(C(=O)NC4CC4)C[C@@H]32)c1 the results were Tg IFNy HTS -5.
Screening CN(C)c1cccc(C(=O)N2CCc3c([nH]c4ccccc34)C2c2ccc(F)cc2)c1 (configuration not stated) returned Tg IFNy HTS -94*.
C=CC(=O)N1CCC[C@@H](n2nc(-c3ccc(Oc4ccccc4)cc3)c3c(N)ncnc32)C1 was read as Tg IFNy HTS -79*.
Screening CCOc1ccc(NC(=O)c2nc3ccccc3nc2-n2nc(C)cc2C)cc1 returned Tg IFNy HTS -99*.
`O=c1[nH]c2ccccc2nc1/C=C/c1cccs1` gave Tg IFNy HTS -8.
Screening COc1ccccc1CNc1nc(-c2nnc(-c3cccc(Cl)c3)o2)nc2ccccc12 returned Tg IFNy HTS -62.
CN1CCCCC1CCC(=O)NCc1cccnc1-n1cncn1 (configuration not stated) was read as Tg IFNy HTS -5.
For COc1ccccc1C(CCNS(=O)(=O)c1ccccc1)c1ccc2c(c1)OCO2 (configuration not stated) the results were Tg IFNy HTS -75*.
`O=C1CC(c2ccc(O)cc2)Oc2cc(O)cc(O)c21` (configuration not stated) gave Tg IFNy HTS 67.
`CCC1c2ccsc2CCN1C(=O)c1cc(C2CCN(C(=O)C3CCCC3)CC2)no1` (configuration not stated) gave Tg IFNy HTS 4.
`COc1ccc(-c2nc(Cn3nnc(C(=O)Nc4cc(F)ccc4C)c3C)c(C)o2)c(OC)c1` gave Tg IFNy HTS 114.
COc1ccc(-c2nnc(-c3nc(Nc4cc(C)cc(C)c4)c4ccccc4n3)o2)cc1 was read as Tg IFNy HTS -101*.
`CN1CCOC2(CCCN(S(=O)(=O)c3ccccc3F)C2)C1` (configuration not stated) gave Tg IFNy HTS 31.
`CN1[C@@H]2CC[C@H]1CC(OC(=O)c1c[nH]c3ccccc13)C2` (some centres not stated) gave Tg IFNy HTS -5.
Screening OC(CN1CCNCC1)Cn1c2ccc(Br)cc2c2cc(Br)ccc21 (configuration not stated) returned Tg IFNy HTS -74*.
O=c1[nH]nc(C2CCC2)n1CCc1ccccc1F was read as Tg IFNy HTS 4.
COc1ccc(S(=O)(=O)N(C)C[C@H]2OCCCC[C@@H](C)Oc3ccc(NC(=O)Cc4ccccc4)cc3C(=O)N([C@@H](C)CO)C[C@@H]2C)cc1 was read as Tg IFNy HTS -69.
For COc1ccc(OC)c(CNc2nc(-c3nnc(-c4cccc(C)c4)o3)nc3ccccc23)c1 the results were Tg IFNy HTS -93*.
